Experimental data from PubChem BioAssay (NCI).
Several values for one entry are separate records, joined by “and”; a condition that tells them apart may be missing. Equal values may be shown once. Compounds without any hit were thinned out: in the full panel of roughly 83,000, 20% have a hit.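 Treatment: one concentration, 48 hours, 96-well format. Scoring: percent growth, with anything below 10 considered active.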 A number with no mark means an inactive call. Activity calls are given as the source filed them.

Test system: OVCAR-3 ovarian
Test: NCI-60 one-dose screen, 48 h (100 = growth as untreated, 0 = no growth, -100 = all killed)
Settings: 1 µM
Protocol: Growth inhibition of the OVCAR-3 human tumor cell line is measured as a screen for anti-cancer activity. Cells are grown in 96 well plates and exposed to the test compound for 48 hours. Compounds are tested at a single concentration, which is 10^-5 M for most compounds. The reported endpoint is percent growth (GI% or GIPRCNT), where numbers from 0 - 100% represent growth inhibition, and numbers from -100% - 0 represent cell death. For example, a value of 40 represents 60% growth inhibition. A value of 0 means no net growth occurred over the course of the experiment. A value of -40 indicates 40% of cells at the beginning of the experiment died by the end of the experiment. A value of -100 means all cells are dead at the end of the experiment.
NCI-60 Human Tumor Cell Lines Screen was performed using the standard one-dose NCI protocol, which is described in more detail at https://dtp.cancer.gov/discovery_development/nci-60/default.htm.
Compounds with GIPRCNT values below 10 were considered active. Activity score was based on GIPRCNT using the following formula: […]
Score is 0 for GIPRCNT values of 100 or above, 50 for GIPRCNT values of 0, and 100 for GIPRCNT values of -100.

With `CC/C(=C(/c1ccc(O)cc1)c1ccc(OCCN(C)C(=O)COCCOCCNC(=O)Cc2ccc3c(c2)CN([C@@H]2CCC(=O)NC2=O)C3=O)cc1)c1ccccc1` as the compound, how does the growth read?
Its growth is 95.6%.

With `CC/C(=C(\c1ccc(O)cc1)c1ccc(OCCNC)cc1)c1ccccc1` as the compound, how does the growth read?
The growth was 115%.

Same assay, conditions: 10 µM

How did the growth turn out when `CC/C(=C(/c1ccc(O)cc1)c1ccc(OCCN(C)C(=O)COCCOCCNC(=O)Cc2ccc3c(c2)CN([C@@H]2CCC(=O)NC2=O)C3=O)cc1)c1ccccc1` was run?
The growth was 61.3%.

Which growth does the source give for `CC/C(=C(\c1ccc(O)cc1)c1ccc(OCCNC)cc1)c1ccccc1` here?
Its growth is 85.4%.

Same assay, conditions: 10 µM unless noted

With `O=C(CSc1nnc(-c2ccc(-c3nc4ccccc4[nH]3)cc2)o1)Nc1ccc(Cl)cc1` as the compound, how does the growth read?
Its growth is 20.8%.

With `Nc1nn2c(-c3cc4cc(Br)ccc4oc3=O)ccnc2c1N=Nc1ccccc1` as the compound, how does the growth read?
The growth was 27.1%.

Which growth does the source give for `CN(CCSSCCN1CCOCC1)C(=O)Oc1cc2c(c3ccccc13)[C@H](CCl)CN2C(=O)c1cc2cc(OCCCN3CCC3)ccc2[nH]1` here?
The growth was -46.7% (active).

For `COc1ccc(NC(=O)CSc2nnc(-c3ccc(-c4nc5ccc(Cl)cc5[nH]4)cc3)o2)cc1`, which growth is on record?
Its growth is 41%.

Which growth does the source give for `COc1c2c(c(Br)c3c1C(CCc1ccccc1)N(C)CC3)OCO2` (stereo not given) here?
The growth was 55.5%.

Which growth does the source give for `S=C(Nc1ccccc1)Nc1ccc(OCc2nc3ccc(Cl)cc3[nH]2)cc1` here?
The growth was 84.9%.

For `CC(C)CN1C(=O)/C(=C\C(=O)c2cc3ccccc3oc2=O)c2ccccc21`, which growth is on record?
The growth was 51.1%.

`Cn1cc(-c2cc(N)n3nc(-c4c[nH]c5ccc(F)cc45)cc3n2)c2cc(Br)cnc21` was tested. Which growth did it give?
The growth was 109%.

Which growth does the source give for `CS(=O)(=O)Nc1cccc(-n2c(COc3ccc(OC(F)(F)F)cc3)nc3ccccc32)c1` here?
Its growth is 107% and 112%.

`COc1ccc(C(=O)c2cc(C(C)=O)c3c(C)cc(C)cn23)cc1` was tested. Which growth did it give?
The growth was 43.9%.

Which growth does the source give for `COc1ccc2[nH]c(O)c(N=Nc3nc(-c4ccccc4)cs3)c2c1` here?
Its growth is -2.28% (active).

With `O=C1Nc2ccccc2/C1=C/C(=O)c1cc2ccccc2oc1=O` as the compound, how does the growth read?
The growth was 55.9%.

`COc1cc(NC(=O)C(C)C)ccc1C(=O)NC(=S)Nc1ccc(S(N)(=O)=O)cc1` was tested. Which growth did it give?
Its growth is 92%.

How did the growth turn out when `O=C(NC(=S)N1CCN(c2ncnc3c2cnn3-c2ccccc2)CC1)c1ccc(F)cc1` was run?
The growth was 113%.

For `COc1cccc(-c2ccc(/C=N/NC(=O)c3[nH]c4ccc(Br)cc4c3-c3ccccc3)s2)c1`, which growth is on record?
Its growth is -40.5% (active).

For `CCCCCCCCc1cccc(CC(=O)Nc2ccc(C)cc2C(=O)O)c1`, which growth is on record?
Its growth is 69.4% [25 µM].

Which growth does the source give for `CCOC(=O)/C(F)=C/C1CC1C1CCN(C(=O)OC(C)(C)C)CC1` (stereo not given) here?
Its growth is 111%.

How did the growth turn out when `CC1=NN(C2=NC(=O)C(CC(=O)Nc3ccccc3C(F)(F)F)S2)C(c2ccc(N(C)C)cc2)C1` (stereo not given) was run?
The growth was 44.9%.

For `CN(C)c1nc(NCCNS(=O)(=O)c2ccc(C(=O)/C=C/c3ccc(Cl)cc3)cc2)nc(N2CCOCC2)n1`, which growth is on record?
Its growth is -9.86% (active).

With `Cn1cc(Nc2ncnc(-c3ccc(N4CCCC4)c(C#N)c3)n2)cn1` as the compound, how does the growth read?
The growth was 81.6%.

`CCCCCCCCc1ccc(C(=O)Nc2ccc(C)cc2C(=O)O)cc1` was tested. Which growth did it give?
The growth was 94%.

For `Cc1ccc(N=Nc2c(N)nn3c(-c4cc5cc(Br)ccc5oc4=O)ccnc23)cc1`, which growth is on record?
Its growth is 108%.

With `CN1CCN(C(=O)Oc2cc3c(c4ccccc24)[C@H](CCl)CN3C(=O)c2cc3cc(OCCCN4CCC4)ccc3[nH]2)[C@@H]2CSSC[C@H]21` as the compound, how does the growth read?
The growth was 4.14% (active).

Which growth does the source give for `COc1ccc([C@H]2C(C(=O)c3ccc(Cl)cc3)C3(N[C@@H]2c2ccccc2)C(=O)Nc2ccccc23)cc1` (stereo not given in full) here?
The growth was 27.4%.

Which growth does the source give for `O=C(Nc1nc2ccc([N+](=O)[O-])cc2s1)Nc1ccc(Cl)cc1Cl` here?
The growth was 65.4%.

Which growth does the source give for `Cc1cnc2ccc(Oc3ccccc3-c3ccccc3)nn12` here?
Its growth is 120%.

For `COC(=O)c1cc(C(=O)C(F)(F)F)n2c3ccccc3c3ccccc3c12`, which growth is on record?
Its growth is 82.9%.

How did the growth turn out when `N#CC1=C(c2cccs2)Nc2c(c(-c3ccccc3)nn2-c2ccccc2)C12C(=O)Nc1ccc(Br)cc12` (stereo not given) was run?
The growth was -25.7% (active).

`Cc1ccc2c(c1)nc(-c1ccccc1)n2CC(=O)N=Nc1c(O)[nH]c2ccc(Cl)cc12` was tested. Which growth did it give?
Its growth is -70.3% (active).

How did the growth turn out when `CC1=C(C)C(=O)C(N2CCSCC2)=CC1=O` was run?
The growth was 101%.

Which growth does the source give for `O=C(CSc1nc2sc3c(c2c(=O)n1-c1ccc(Cl)cc1)CCCC3)NNC(=O)c1ccc(Br)cc1` here?
The growth was 112%.

Which growth does the source give for `O=C1Nc2cc(-c3ccc(NS(=O)(=O)c4ccc([N+](=O)[O-])cc4)cc3)ccc2/C1=C/c1ccc[nH]1` here?
The growth was -29.4% (active).

With `O=C1Nc2ccccc2/C1=C\c1ccc(OCC(=O)c2ccc(Br)cc2)cc1` as the compound, how does the growth read?
Its growth is 77.5%.

With `O=C(CSc1nc2sc3c(c2c(=O)n1-c1ccc(Cl)cc1)CCCC3)N/N=C/C=C/c1ccccc1` as the compound, how does the growth read?
The growth was 78.3%.

`CCCCCCCCc1ccc(C(=O)Nc2ccc(C)c(OP(=O)(O)O)c2)cc1` was tested. Which growth did it give?
The growth was 96.2%.

How did the growth turn out when `N#Cc1c(-c2ccc(F)cc2)nc(SCc2ccc(F)cc2)nc1N1CCNCC1` was run?
The growth was -35.1% (active).
